Measurements taken from PubChem BioAssay (EPA / NIEHS).
“And” between values parts separate entries of the source, which are not always exact repeats. Identical values can stand only once. Inconclusive results are not listed. The source holds several records for some structures; these can differ, active in one and inactive in another. The source made the active and inactive calls. The calls were made as follows: active = hit-call score of the fitted dose curve at least 0.9, where 1 is the maximum; inconclusive = response in the unintended direction; inactive = score below 0.9.

What was measured:
[1] = LTEA_HepaRG_LDH_cytotoxicity: Cytotoxicity Assessment in the Life Technologies and Expression Analysis (LTEA) Assay (AID 2283563);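 as to AC50: LDH activity released into spent culture medium as a marker of cell death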
In short: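 Differentiated HepaRG cells in serum-free induction medium, exposed 48 h in duplicate to 8 half-log concentrations up to 100 uM in 0.5% DMSO. Cytotoxicity from LDH measured in spent medium, fit relative to DMSO.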

[2] = ATG_XTT_Cytotoxicity: Cytotoxicity Assessment in the Attagene TRANS-FACTORIAL HepG2 Assay (AID 2283584)
In short: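 HepG2 cells transiently transfected with GAL4-UAS multiple reporter units, dosed 24 h; cytotoxicity read by XTT as loss of signal versus DMSO baseline.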

[3] = TOX21_p53_BLA_p2_viability: Viability Assessment in the Tox21 HCT-116 p53 Agonism Beta-lactamase Assay, Phase 2 (AID 2283591);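 also: compound exposure lasted 16 h at 37 °C; actives lower the ATP signal meaning cytotoxicity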
In short: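 HCT116 p53-bla cells, 4000/well, dosed after 5 h plating (217-fold dilution of DMSO stocks) and incubated 16 h at 37C. Viability taken as cellular ATP by CellTiter-Glo luminescence after 30 min RT; signal loss marks cytotoxicity.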

[4] = target: Cellular tumor antigen p53 (Homo sapiens) (UniProt P04637); assay: TOX21_p53_BLA_p2_ratio: Tox21 HCT-116 p53 Agonism Beta-lactamase Assay, Ratio, Phase 2 (AID 2283592)
Sequence of Cellular tumor antigen p53 (Homo sapiens) (P04637 whole entry, looked up): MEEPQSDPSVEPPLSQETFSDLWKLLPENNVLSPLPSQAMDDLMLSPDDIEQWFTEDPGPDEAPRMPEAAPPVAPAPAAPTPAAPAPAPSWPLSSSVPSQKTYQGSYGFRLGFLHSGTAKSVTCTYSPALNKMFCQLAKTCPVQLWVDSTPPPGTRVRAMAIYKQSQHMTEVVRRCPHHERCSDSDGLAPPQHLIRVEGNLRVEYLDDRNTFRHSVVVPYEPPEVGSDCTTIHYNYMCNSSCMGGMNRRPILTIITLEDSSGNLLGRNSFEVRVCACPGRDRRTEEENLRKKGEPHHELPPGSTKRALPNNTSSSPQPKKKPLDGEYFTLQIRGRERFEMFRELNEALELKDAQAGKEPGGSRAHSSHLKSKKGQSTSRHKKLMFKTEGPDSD
In short: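 HCT-116 cells with p53-responsive beta-lactamase reporter, 4000 cells/well, preincubated 5 h, then compound in DMSO (217-fold dilution) for 16 h at 37C. CCF4-AM substrate 2 h at room temperature; 460/530 nm emission ratio fitted upward versus DMSO.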

[5] = TOX21_p53_BLA_p3_viability: Viability Assessment in the Tox21 HCT-116 p53 Agonism Beta-lactamase Assay, Phase 3 (AID 2283593);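 also: cells exposed to compound for 16 h before reading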
In short: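 HCT116 cells, 4000/well, dosed 5 h after plating by pin transfer (217-fold dilution from DMSO stock) and incubated 16 h at 37C, 5% CO2. Viability read as ATP luminescence with CellTiter-Glo after 30 min at room temperature.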

[6] = target: Cellular tumor antigen p53 (Homo sapiens) (UniProt P04637); assay: TOX21_p53_BLA_p3_ratio: Tox21 HCT-116 p53 Agonism Beta-lactamase Assay, Ratio, Phase 3 (AID 2283596)
In short: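 HCT116 p53-bla cells (4000/well) given compound in DMSO (217-fold dilution) after 5 h, incubated 16 h at 37C. CCF4-AM substrate 2 h at room temperature; 460/530 nm emission ratio, gain fitted against DMSO.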

[7] = TOX21_p53_BLA_p4_viability: Viability Assessment in the Tox21 HCT-116 p53 Agonism Beta-lactamase Assay, Phase 4 (AID 2283597);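 also: hits lower the luminescence signal meaning cytotoxicity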
In short: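 HCT-116 p53-bla cells, 4000/well, dosed after 5 h attachment and incubated 16 h at 37 °C, 5% CO2. Viability from CellTiter-Glo ATP luminescence after 30 min at room temperature, taken after the beta-lactamase read; loss of signal indicates cytotoxicity.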

[8] = target: Cellular tumor antigen p53 (Homo sapiens) (UniProt P04637); assay: TOX21_p53_BLA_p5_ratio: Tox21 HCT-116 p53 Agonism Beta-lactamase Assay, Ratio, Phase 5 (AID 2283599)
In short: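 HCT-116 p53-bla cells (4000/well) plated 5 h, dosed with compound (217-fold DMSO dilution) for 16 h at 37 C; CCF4-AM substrate 2 h at room temperature. Activity is the 460/530 nm emission ratio (405 nm excitation), fitted in gain-of-signal direction versus DMSO.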

[9] = TOX21_p53_BLA_p5_viability: Viability Assessment in the Tox21 HCT-116 p53 Agonism Beta-lactamase Assay, Phase 5 (AID 2283600)
In short: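 HCT-116 p53 beta-lactamase reporter cells, 4000/well, were exposed to compound (pin transfer, 217-fold dilution) for 16 hours at 37C. Cellular ATP was read by CellTiter-Glo luminescence after 30 min at room temperature.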

[10] = target: Cellular tumor antigen p53 (Homo sapiens) (UniProt P04637); assay: TOX21_p53_BLA_p4_ratio: Tox21 HCT-116 p53 Agonism Beta-lactamase Assay, Ratio, Phase 4 (AID 2283601)
In short: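 HCT-116 p53 beta-lactamase reporter cells (4000/well) preincubated 5 h, then compound (217-fold dilution of DMSO stock) for 16 h at 37C. CCF4-AM substrate added 2 h at room temperature; 460/530 nm emission ratio fitted upward versus DMSO.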

[11] = Tanguay_ZF_120hpf_MORT_legacy: (Legacy) Oregon State University Tanguay Lab 120 Hour Post-fertilization zebrafish Assay for Mortality (AID 2283633);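 as to AC50: fitted as increase in binary mortality versus DMSO negative control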
In short: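 Dechorionated Tropical 5D wild-type zebrafish embryos, one per well from 6 hpf, static exposure in 0.64% DMSO at 28C until 120 hpf. Mortality scored as binary by brightfield microscopy at 24 and 120 hpf.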

[12] = Tanguay_ZF_120hpf_YSE_legacy: (Legacy) Oregon State University Tanguay Lab 120 Hour Post-fertilization zebrafish Assay for Yolk Sac Edema (AID 2283634);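 as to AC50: actives raise the incidence of yolk sac edema above the DMSO baseline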
In short: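 Dechorionated Tropical 5D wild-type zebrafish embryos were exposed statically, one per well, from 6 to 120 hpf at 28C in 0.64% DMSO. Yolk sac edema was scored present/absent by brightfield at 120 hpf, and dead embryos were excluded.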

[13] = Tanguay_ZF_120hpf_AXIS_legacy: (Legacy) Oregon State University Tanguay Lab 120 Hour Post-fertilization zebrafish Assay for Body Axis Malformation (AID 2283635);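 as to AC50: potency for an increased fraction of larvae scored with body axis malformation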
In short: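 Dechorionated wild-type Tropical 5D zebrafish embryos, one per well, statically exposed from 6 hpf to 120 hpf at 28C in 0.64% DMSO final. Body axis malformation scored present/absent by brightfield microscopy at 120 hpf; dead embryos excluded.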

[14] = Tanguay_ZF_120hpf_EYE_legacy: (Legacy) Oregon State University Tanguay Lab 120 Hour Post-fertilization zebrafish Assay for Eye Malformation (AID 2283636);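 also: binary presence or absence of eye malformation scored by brightfield in 120 hpf larvae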
In short: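 Dechorionated Tropical 5D zebrafish embryos, one per well from 6 hpf, static exposure to 120 hpf at 28C, 0.64% DMSO. Eye malformation scored present/absent by brightfield; dead embryos not scored.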

[15] = Tanguay_ZF_120hpf_SNOU_legacy: (Legacy) Oregon State University Tanguay Lab 120 Hour Post-fertilization zebrafish Assay for Snout Malformation (AID 2283637)
In short: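 Dechorionated tropical 5D wild-type zebrafish embryos exposed statically from 6 to 120 hpf at 28C, one per well, in 0.64% DMSO. Snout malformation scored as present/absent by brightfield at 120 hpf; dead embryos not scored.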

[16] = Tanguay_ZF_120hpf_JAW_legacy: (Legacy) Oregon State University Tanguay Lab 120 Hour Post-fertilization zebrafish Assay for Jaw Malformation (AID 2283638);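 as to AC50: active means more embryos with jaw malformation than DMSO controls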
In short: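 Dechorionated Tropical 5D wild-type zebrafish embryos, one per well, exposed statically from 6 hpf to 120 hpf at 28C in 0.64% DMSO. Jaw malformation was scored by brightfield microscopy as present or absent. It was not scored in dead embryos.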

[17] = Tanguay_ZF_120hpf_OTIC_legacy: (Legacy) Oregon State University Tanguay Lab 120 Hour Post-fertilization zebrafish Assay for Otic Vesicle Malformation (AID 2283639)
In short: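 Otic vesicle malformation is read as a yes/no morphology call at 120 hpf. Exposure is static at 28C with 0.64% (vol/vol) DMSO; embryos that die are excluded from non-mortality endpoints.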

[18] = Tanguay_ZF_120hpf_PE_legacy: (Legacy) Oregon State University Tanguay Lab 120 Hour Post-fertilization zebrafish Assay for Pericardial Edema (AID 2283640);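 as to AC50: potency for increased incidence of pericardial edema versus DMSO baseline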
In short: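 Tropical 5D wild-type zebrafish embryos were statically exposed until 120 hpf at 28C, with 0.64% DMSO final. Pericardial edema was scored by brightfield as present or absent; endpoints were not scored in dead embryos.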

[19] = Tanguay_ZF_120hpf_BRAI_legacy: (Legacy) Oregon State University Tanguay Lab 120 Hour Post-fertilization zebrafish Assay for Brain Malformation (AID 2283641)
In short: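 Tropical 5D wild-type zebrafish embryos exposed statically until 120 hpf at 28C, 0.64% DMSO final, sealed and dark. Brain malformation scored present/absent by brightfield at 120 hpf; dead embryos excluded. Trimethyltin chloride 5uM positive control.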

[20] = Tanguay_ZF_120hpf_SOMI_legacy: (Legacy) Oregon State University Tanguay Lab 120 Hour Post-fertilization zebrafish Assay for Somite Malformation (AID 2283647)
In short: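 Dechorionated Tropical 5D wild-type zebrafish embryos, one per well from 6 hpf, statically exposed at 28C to 120 hpf in 0.64% DMSO; somite malformation scored present/absent by brightfield; trimethyltin 5 uM positive control; dead embryos not scored.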

Measured: AC50

CC(C)NC(=O)N1CC(=O)N(c2cc(Cl)cc(Cl)c2)C1=O
inactive: all assays above

CCOC(=O)C(C)OC(=O)c1cc(Oc2ccc(C(F)(F)F)cc2Cl)ccc1[N+](=O)[O-] (configuration not stated)
not listed: [2] | [15] | [16]
inactive: all other assays above

Cc1c(COC(=O)[C@@H]2[C@H](/C=C(\Cl)C(F)(F)F)C2(C)C)cccc1-c1ccccc1
active: [5] 25.8 µM
inactive: [1] | [3] | [4] | [5] | [6] | [7] | [8] | [9] | [10] | [11] | [12] | [13] | [14] | [15] | [16] | [17] | [18] | [19] | [20]

COP(=S)(OC)Oc1ccc([N+](=O)[O-])c(C)c1
inactive: all assays above

O=c1n(Cl)c(=O)n(Cl)c(=O)n1Cl
not listed: [2] | [6] | [7] | [14] | [15] | [20]
inactive: all other assays above

O=C1C2CC=CCC2C(=O)N1SC(Cl)(Cl)Cl (configuration not stated)
active: [1] 74.5 µM | [3] 25.6 µM | [4] 4.12 µM and 7.62 µM | [6] 77.7 µM and 6.5 µM | [7] 18.1 µM | [8] 19.5 µM | [10] 10.3 µM | [11] 25.1 µM
inactive: [3] | [4] | [5] | [6] | [7] | [8] | [9] | [10] | [12] | [13] | [15] | [16] | [17] | [18] | [19] | [20]

CC1(C)CCC(=Cc2ccc(Cl)cc2)C1(O)Cn1cncn1 (configuration not stated)
not listed: [2] | [15] | [20]
inactive: all other assays above

CCCCC(O)(Cn1cncn1)c1ccc(Cl)cc1Cl (configuration not stated)
active: [7] 82 µM | [8] 72.8 µM | [10] 87 µM
not listed: [2] | [14] | [19]
inactive: all other assays above

COCC(C)N(C(=O)CCl)c1c(C)csc1C (configuration not stated)
active: [11] 36.4 µM | [12] 18.3 µM | [13] 27.3 µM | [14] 24.8 µM | [15] 8.23 µM | [16] 25.6 µM | [17] 8.94 µM | [18] 31 µM | [19] 8.88 µM | [20] 30.4 µM
inactive: [1] | [3] | [4] | [6] | [7] | [8] | [9] | [10]
